Test [1] deals with Plasmodium falciparum Sir2 (PF13_0152, Sir2A). The test can be described thus: Plasmodium falciparum Sir2A binding compounds – biochemical, small-molecule microarray, 635 nm fluorescence, primary screen (AID 1098).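 Further: score merges spot fluorescence intensity with its signal-to-noise ratio.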 Particulars: fluorescence 635 nm, higher = more signal.
Test [2] in a line: probe aDKK1 binding to arrayed compounds – biochemical, biotinylated probe, 635/667 nm fluorescence, primary screen (AID 1099).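 Further: score merges 667nm spot fluorescence with signal to noise across triplicate slides.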 Particulars: small-molecule microarray, higher = more signal.
A short description of test [3]: probe aCHRDL2 binding to arrayed compounds – biochemical, biotinylated probe, 635/667 nm fluorescence, primary screen (AID 1100). Particulars: small-molecule microarray, higher = more signal.
The nature of test [4]: change in splice reporter luminescence, either direction, cell-based, HEK293, spliceosome inhibition project, primary screen (AID 1101).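 Further: HEK293 cells carrying a splicing-competent luciferase reporter gene; test concentration not given here.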 Particulars: HEK293 splicing luciferase reporter, 24 h, higher = more signal, called active from +8 up or from −8 down. In general terms: In a reporter assay the amount or activity of a reporter protein is the signal.
For test [5], the target named is Fibroblast growth factor 10 (Homo sapiens) (UniProt O15520). The experiment in a line: compounds binding fibroblast growth factor 10 – biochemical, small-molecule microarray, 635 nm fluorescence, primary screen (AID 1102). Particulars: FGF10 binding, fluorescence 635 nm, higher = more signal.
Fibroblast growth factor 10 (Homo sapiens), sequence (O15520 whole entry, looked up): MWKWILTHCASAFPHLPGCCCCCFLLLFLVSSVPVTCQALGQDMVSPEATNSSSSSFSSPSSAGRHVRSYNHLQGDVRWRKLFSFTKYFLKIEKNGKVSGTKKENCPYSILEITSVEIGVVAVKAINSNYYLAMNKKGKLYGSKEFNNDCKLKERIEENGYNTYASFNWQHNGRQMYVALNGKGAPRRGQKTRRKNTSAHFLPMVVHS
Test [6] concerns glycogen synthase kinase-3 (GSK3A per assay name; protocol says GSK3B). The experiment in a line: compounds binding glycogen synthase kinase-3 – biochemical, small-molecule microarray, 635 nm fluorescence, GSK3A, primary screen (AID 1103). Further: the record names both GSK3A and GSK3B. Particulars: fluorescence 635 nm, higher = more signal.
The target in test [7] is Epidermal growth factor receptor (Homo sapiens) (UniProt P00533). The test can be described thus: compounds binding epidermal growth factor receptor – biochemical, small-molecule microarray, 635 nm fluorescence, primary screen (AID 1104).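 Further: score merges 667 nm emission intensity with spot signal to noise over triplicate slides.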 Particulars: EGFR binding, higher = more signal.
Epidermal growth factor receptor (Homo sapiens), sequence (P00533 whole entry, looked up): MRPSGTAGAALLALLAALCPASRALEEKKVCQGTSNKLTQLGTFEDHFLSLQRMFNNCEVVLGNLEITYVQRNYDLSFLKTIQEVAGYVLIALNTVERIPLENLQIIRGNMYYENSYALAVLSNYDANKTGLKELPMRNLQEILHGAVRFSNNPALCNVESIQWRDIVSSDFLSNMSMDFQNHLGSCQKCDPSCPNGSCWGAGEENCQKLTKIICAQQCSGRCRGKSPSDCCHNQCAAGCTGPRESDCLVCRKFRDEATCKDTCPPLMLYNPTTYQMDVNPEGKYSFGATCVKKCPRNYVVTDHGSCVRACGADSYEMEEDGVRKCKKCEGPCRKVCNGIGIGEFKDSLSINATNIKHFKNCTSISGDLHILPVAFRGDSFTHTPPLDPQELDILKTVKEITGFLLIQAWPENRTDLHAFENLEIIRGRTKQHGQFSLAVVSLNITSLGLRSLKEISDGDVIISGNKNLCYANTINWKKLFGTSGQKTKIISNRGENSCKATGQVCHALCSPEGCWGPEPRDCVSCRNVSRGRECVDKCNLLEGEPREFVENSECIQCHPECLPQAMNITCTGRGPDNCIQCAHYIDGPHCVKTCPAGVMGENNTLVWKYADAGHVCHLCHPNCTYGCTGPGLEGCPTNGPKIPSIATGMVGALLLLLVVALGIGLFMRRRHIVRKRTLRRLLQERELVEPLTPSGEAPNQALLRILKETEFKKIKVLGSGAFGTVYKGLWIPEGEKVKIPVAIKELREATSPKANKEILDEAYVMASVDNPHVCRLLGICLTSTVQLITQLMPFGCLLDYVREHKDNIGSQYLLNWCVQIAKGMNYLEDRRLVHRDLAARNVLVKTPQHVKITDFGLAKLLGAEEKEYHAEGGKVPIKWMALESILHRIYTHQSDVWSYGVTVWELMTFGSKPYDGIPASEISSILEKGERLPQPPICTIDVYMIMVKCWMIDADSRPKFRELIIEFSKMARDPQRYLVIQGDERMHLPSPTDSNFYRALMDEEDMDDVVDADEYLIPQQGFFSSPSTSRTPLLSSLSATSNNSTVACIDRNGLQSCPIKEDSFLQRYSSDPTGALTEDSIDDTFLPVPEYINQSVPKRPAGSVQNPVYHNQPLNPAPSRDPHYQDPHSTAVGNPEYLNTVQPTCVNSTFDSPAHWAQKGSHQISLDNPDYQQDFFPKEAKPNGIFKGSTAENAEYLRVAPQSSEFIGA
The target of test [8] is Follistatin-related protein 3 (Homo sapiens) (UniProt O95633). The test can be described thus: compounds binding follistatin-related protein 3 – biochemical, small-molecule microarray, 635 nm fluorescence, primary screen (AID 1105).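 Further: score merges emission near 667 nm and signal to noise per printed spot across three slides.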 Particulars: FSTL3 binding, higher = more signal.
Follistatin-related protein 3 (Homo sapiens), sequence (O95633 whole entry, looked up): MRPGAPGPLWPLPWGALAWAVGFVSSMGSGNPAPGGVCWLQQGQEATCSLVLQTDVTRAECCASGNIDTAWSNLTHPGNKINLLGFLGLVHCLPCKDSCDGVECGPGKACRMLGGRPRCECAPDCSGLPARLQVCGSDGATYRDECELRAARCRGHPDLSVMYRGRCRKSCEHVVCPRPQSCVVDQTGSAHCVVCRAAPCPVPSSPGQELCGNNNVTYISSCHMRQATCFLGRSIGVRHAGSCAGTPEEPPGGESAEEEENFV
In test [9] the target is Dickkopf-related protein 1 (Homo sapiens) (UniProt O94907). The test can be described thus: small molecules binding DKK1 protein – biochemical, small-molecule microarray, 635 nm fluorescence scan, primary screen (AID 1106).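 Further: score merges emission near 667 nm with signal to noise over three replicate slides.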 Particulars: higher = more signal.
Dickkopf-related protein 1 (Homo sapiens), sequence (O94907 whole entry, looked up): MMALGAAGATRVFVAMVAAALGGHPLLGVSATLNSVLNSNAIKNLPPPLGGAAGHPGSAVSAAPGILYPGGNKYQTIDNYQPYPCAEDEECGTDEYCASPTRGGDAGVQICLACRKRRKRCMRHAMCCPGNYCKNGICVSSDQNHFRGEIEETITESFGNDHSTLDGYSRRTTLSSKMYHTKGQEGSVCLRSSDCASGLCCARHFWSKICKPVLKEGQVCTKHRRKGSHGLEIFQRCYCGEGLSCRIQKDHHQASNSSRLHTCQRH
The test system of test [10] is Inhibin beta A chain (activin A). The experiment in a line: small molecules binding activin A – biochemical, small-molecule microarray, 635 nm fluorescence scan, primary screen (AID 1107).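 Further: mouse activin A protein probed at 4.33 µg/mL on printed slides; score merges bound-protein fluorescence near 667 nm with spot signal-to-noise.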 Particulars: INHBA, higher = more signal.
In test [11] the test system is Human papillomavirus type 1a protein E7 (residues 44-93). The test can be described thus: small molecules binding HPV E7 44-93 – biochemical, small-molecule microarray, residues 44-93, 635 nm fluorescence, primary screen (AID 1108).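 Further: E7 fragment applied at 1 µg/mL in TBST for 1 h at 4 C; score combines spot fluorescence with its signal to noise ratio.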 Particulars: fluorescence 635 nm, higher = more signal.
Test [12] in a line: hepatitis C replication reporter changes, two-sided – Huh7 cells, luciferase reporter, HCV replication inhibitor project, primary screen (AID 1109).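 Further: huh7 hepatoma cells harbouring a luciferase neomycin HCV replicon reporter; luciferase luminescence as measure of HCV replicon replication; test concentration not given here.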 Particulars: Huh7 HCV replicon luciferase reporter, 48 h; higher = more signal.
Test [13] has as its target Left-right determination factor 2 (Homo sapiens) (UniProt O00292). The experiment in a line: small molecules binding LEFTY2 protein – biochemical, small-molecule microarray, 635 nm fluorescence scan, primary screen (AID 1110). Particulars: higher = more signal.
The target in test [14] is Calmodulin-1 (Homo sapiens) (UniProt P0DP23). The test can be described thus: small molecules binding calmodulin-1 with EGTA – biochemical, small-molecule microarray, Cy5-labelled CALM1, profiling panel (AID 1111).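 Further: labelled calmodulin applied in Tris saline Tween buffer holding calcium plus EGTA and DTT.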 Particulars: Cy5-CALM1 binding fluorescence, higher = more signal.
Test [15] has the same target. The experiment in a line: small molecules binding Ca-loaded calmodulin-1 – biochemical, small-molecule microarray, Cy5-labelled CALM1, plus calcium, artefact control for SMM control-protein annotation, profiling panel (AID 1112).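 Further: score merges spot fluorescence with signal to noise from triplicate slides.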 Particulars: Cy5-CALM1 binding fluorescence, higher = more signal.
Test [16] in a line: probe aWnt5a binding to arrayed compounds – biochemical, biotinylated probe, 635/667 nm fluorescence, primary screen (AID 1113).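 Further: score merges 667 nm fluorescence intensity with signal-to-noise per printed feature.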 Particulars: small-molecule microarray, higher = more signal.
Test [17] in a line: probe aShh binding to arrayed compounds – biochemical, biotinylated probe, 635/667 nm fluorescence, primary screen (AID 1114).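 Further: probe is biotin-labelled aShh protein from a stem cell growth factor screen; measures binding of labelled protein to compounds printed on the slide; score merges feature fluorescence at 667 nm with signal-to-noise.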 Particulars: small-molecule microarray, higher = more signal.
The nature of test [18]: probe aNog binding to arrayed compounds – biochemical, biotinylated probe, 635/667 nm fluorescence, primary screen (AID 1115).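 Further: probe is biotinylated aNog protein used at 0.15 µg/mL for 1 h at 4 C; z-score combines 667 nm fluorescence of each spot with its signal to noise.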 Particulars: small-molecule microarray, higher = more signal.
Test [19] addresses Torsin-1A-interacting protein 1 (Homo sapiens) (UniProt Q5JTV8). The experiment in a line: compound microarray binding of lysate hLAP1 – cell lysate, small-molecule microarray, COS7 lysate, 635/667 nm fluorescence, primary screen (AID 1116). Particulars: 635 nm fluorescence, higher = more signal.
The target of test [20] is Alpha-bungarotoxin (Bungarus multicinctus) (UniProt P60615). The experiment in a line: compounds binding labelled alpha-BTX control protein – biochemical, small-molecule microarray, Alexa647 label, 635/667 nm fluorescence, artefact control for SMM control protein annotation, profiling panel (AID 1117). Particulars: alpha-BTX-A647 binding fluorescence, higher = more signal.
Alpha-bungarotoxin (Bungarus multicinctus), sequence (P60615 whole entry, looked up): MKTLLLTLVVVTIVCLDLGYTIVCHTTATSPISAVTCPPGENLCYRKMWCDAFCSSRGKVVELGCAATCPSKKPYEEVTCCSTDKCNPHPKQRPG

Structures are written as SMILES. Calls of active or inactive are those of the source.

Torsin-1A-interacting protein 1 (Homo sapiens), sequence (Q5JTV8 whole entry, looked up): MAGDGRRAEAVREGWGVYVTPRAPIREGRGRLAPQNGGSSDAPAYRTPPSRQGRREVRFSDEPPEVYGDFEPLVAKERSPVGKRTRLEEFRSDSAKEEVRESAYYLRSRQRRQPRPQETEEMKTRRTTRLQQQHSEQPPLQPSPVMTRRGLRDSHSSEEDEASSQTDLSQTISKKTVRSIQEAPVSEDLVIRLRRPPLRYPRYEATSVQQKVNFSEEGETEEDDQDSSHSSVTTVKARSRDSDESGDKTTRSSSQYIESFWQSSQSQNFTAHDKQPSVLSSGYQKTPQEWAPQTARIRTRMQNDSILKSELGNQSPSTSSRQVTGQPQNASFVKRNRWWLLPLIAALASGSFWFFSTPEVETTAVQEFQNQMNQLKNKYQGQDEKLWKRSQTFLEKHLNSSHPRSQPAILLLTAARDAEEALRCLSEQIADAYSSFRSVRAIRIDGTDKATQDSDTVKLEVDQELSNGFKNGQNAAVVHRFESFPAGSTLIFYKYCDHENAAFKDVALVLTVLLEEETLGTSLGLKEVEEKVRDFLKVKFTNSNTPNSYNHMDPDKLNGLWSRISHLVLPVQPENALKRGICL
Left-right determination factor 2 (Homo sapiens), sequence (O00292 whole entry, looked up): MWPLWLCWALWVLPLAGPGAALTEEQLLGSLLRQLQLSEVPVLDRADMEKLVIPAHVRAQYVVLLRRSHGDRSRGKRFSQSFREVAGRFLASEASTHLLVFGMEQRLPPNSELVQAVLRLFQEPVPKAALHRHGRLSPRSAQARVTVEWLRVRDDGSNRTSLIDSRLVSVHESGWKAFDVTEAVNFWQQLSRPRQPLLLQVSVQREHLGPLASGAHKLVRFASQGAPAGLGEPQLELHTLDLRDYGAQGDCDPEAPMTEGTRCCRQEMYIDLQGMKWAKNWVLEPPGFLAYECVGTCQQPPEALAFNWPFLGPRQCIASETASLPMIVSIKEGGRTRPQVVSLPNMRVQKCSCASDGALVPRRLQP

`C=CCNC(=O)[C@@H]1[C@H]2C(=O)O[C@H](c3ccccc3)[C@H](c3ccccc3)N2[C@H](c2ccc(O)cc2)[C@@]12C(=O)N(C(=O)OCCOC)c1ccc(C#Cc3ccc(OC)cc3)cc12`: the composite z-score is 1.12 in [1]; 0.51 in test [2]; -0.382 in [3]; 0.793 in test [5]; 1.3 in test [6]; 0.541 in test [7]. The composite z-score was 0.62 in [8]; 1.12 in [9]; -0.071 in [10]; 1.13 in [11]; 0.638 in test [13]; 1.75 in test [14]. The composite z-score in [15] is 0.185; in test [16], -0.0368; in test [17] it was -0.0011; in test [18] it was 0.315; in test [19], 1.13; in test [20], 0.579. Besides, the z-score in test [4] is -1.16 (inactive); in [12] it was -1.77.

As to `[N-]=[N+]=NCc1ccccc1C[C@@]1(C(=O)NCc2ccccc2)N=C(c2ccc(OCCCO)cc2)O[C@@H]1c1ccccc1`, the composite z-score was 0.92 in test [1]; 0.928 in [2]; 1.12 in [3]; 0.185 in [5]; 0.6 in [6]; -0.471 in [7]. The composite z-score in [8] was -0.159; in test [9], -0.373; in test [10] it was 0.661; in test [11], 0.212; in test [13], -0.592; in [14] it was 1.43. In addition, the composite z-score in test [15] was 1.21; in test [16], 0.0761; in test [17], 0.0644; in test [18], 0.868; in [19], 0.595; in test [20], 0.732. Besides, the z-score in test [4] was -1.4 (inactive); in test [12] it was -3.05.

Turning to `CCCCCN1CC=CC23O[C@@H]4/C=C\CCC(C)OC(=O)C4[C@H]2C(=O)N(CCO)[C@@H]3C1=O` (stereo not given in full), the composite z-score in test [1] was 1.3; in test [2], -0.205; in test [3], 0.791; in test [5], -0.825; in [6], -0.413; in [7], -1.81. Besides, the composite z-score in test [8] is -1.13; in [9], -1.2; in [10], 1.57; in [11] it was 0.408; in test [13] it was -1.43; in test [14], -0.659. Moreover, the composite z-score in test [15] was -0.295; in test [16], -0.176; in test [17] it was -0.279; in test [18] it was 0.552; in [19] it was -0.0418; in test [20], -1.7. Moreover, the values for the z-score in [4] and in test [12] were -0.688 (inactive) and 0.382, respectively.

For `CC(C)C[C@@H]1NC(=O)[C@@H]2C[C@H](C(=O)NCCCCCNC(=O)CS)[C@H](c3cccc(OCCO)c3)N2C1=O`, the composite z-score was 1.68 in test [1]; 0.588 in [2]; 0.619 in test [3]; 0.654 in test [5]; 1.32 in test [6]; 0.717 in [7]. Further, the composite z-score came to 0.921 in test [8]; 0.741 in test [9]; 0.947 in test [10]; 0.64 in test [11]; 0.581 in test [13]; 0.942 in test [14]. Besides, the composite z-score in test [15] is 0.0355; in test [16], -0.0236; in test [17] it was 0.242; in test [18], 0.418; in test [19] it was 1.25; in [20], 2.72. Moreover, the figures for the z-score in test [4] and in test [12] were -1.15 (inactive) and 0.568, respectively.

On to `NC(=O)NCC#Cc1ccc2c(c1)[C@]1(C(=O)N2)[C@H](c2ccc(OCCO)cc2)N2[C@H](c3ccccc3)[C@H](c3ccccc3)OC(=O)[C@H]2[C@@H]1C(=O)Nc1nc2ccccc2s1`, for which the composite z-score in test [1] was 0.0284; in test [2], 0.918; in test [3], 1.2; in test [5] it was 0.178; in test [6] it was -0.282; in test [7] it was -0.345. The composite z-score in test [8] was 0.224; in [9], -0.463; in [10] it was 1.35; in test [11] it was -0.107; in [13] it was -0.64; in test [14], 0.728. The composite z-score in test [15] is 0.789; in test [16], -0.184; in test [17] it was 0.046; in test [18], 0.339; in [19], 0.173; in test [20], 1.03. Besides, the z-score is -1 (inactive) in test [4] and -0.495 in test [12].

Regarding `COC(=O)C1=CC(c2ccc(CO)cc2)=CC(c2cccs2)N(C)C=C1C(=O)OC` (stereo not given), the composite z-score is 1.52 in test [1]; 0.772 in [2]; 1.13 in test [3]; -0.0489 in test [5]; -0.57 in [6]; -0.407 in test [7]. For the same compound, the composite z-score in test [8] was 0.409; in test [9], -0.813; in test [10] it was 1.46; in test [11], -0.526; in test [13], -0.76; in test [14], 1.36. Besides, the composite z-score is 0.774 in [15]; -0.096 in [16]; 0.138 in test [17]; 0.603 in [18]; 0.107 in test [19]; 0.765 in test [20]. For the same compound, the z-score in test [4] was -1.77 (inactive); in [12] it was -0.176.

For `CCN(CC)c1ccc(N2CC=CC34O[C@@H]5C=CCOC(=O)[C@@H]5[C@H]3C(=O)N(C(CO)C(C)C)[C@@H]4C2=O)cc1` (stereo not given in full), the composite z-score in test [1] was -0.0952; in test [2], -0.239; in test [3], -0.202; in test [5] it was -0.608; in [6], -0.142; in test [7], -1.01. For the same compound, the composite z-score was -0.586 in test [8]; 0.0041 in test [9]; 0.761 in [10]; -0.825 in test [11]; -0.827 in test [13]; -0.647 in test [14]. The composite z-score in test [15] was -0.752; in test [16] it was -0.129; in test [17], -0.0626; in test [18] it was -0.481; in test [19] it was -0.257; in test [20], -0.274. The z-score is -0.133 (inactive) in test [4] and -0.496 in [12].

In the case of `CC(C)(C)OC(=O)CC[C@@]1(C(=O)N2CCOCC2)N=C(c2ccc(OCCCO)cc2)O[C@@H]1c1ccccc1`, the composite z-score in test [1] was 1.12; in test [2] it was 1.33; in [3], 1.36; in test [5], 0.728; in [6] it was 0.943; in [7] it was -0.384. The composite z-score in test [8] is -0.462; in test [9], -0.607; in test [10] it was 0.743; in test [11] it was 0.358; in test [13], -0.26; in test [14], 2.08. Moreover, the composite z-score in test [15] is 1.31; in test [16], -0.0403; in test [17] it was 0.798; in [18], 1.4; in test [19], 3.32; in [20], 2.06. The z-score in [4] is -1.17 (inactive); in [12] it was -0.0126.

(Values after PubChem BioAssay.)
